Screening results as filed in PubChem BioAssay.
Pf Dd2 growth: blocks in vitro growth of P. falciparum Dd2. 4.3% of 120,000 active. Potency, µM (top dose mostly 28.9 µM), for the others: top-dose activity, negative = inhibition, actives largely listed as inhibitors. P. falciparum Dd2 growth, SYBR Green, 72 h; active = well fitted inhibition curve with a large enough effect;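 also: plate controls were DMSO vehicle for no effect and reference drug for full effect; nearly all actives have a fitted effect of over 65% in size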
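Infected erythrocytes (Dd2, 0.3% parasitemia, 2.5% hematocrit final) are added to compound in RPMI-1640/Albumax II medium, grown 72 h at 37C in low oxygen, then lysed with saponin/Triton-X containing SYBR Green and read by fluorescence.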
Numbers without * were called inactive; i = inactive; [ ] = remark or other dose. Only a selection was taken, and hits are over-represented in it overall. Potency is read from the fitted curve at half-maximal effect.

SMILES | Pf Dd2 growth
CN1[C@@H](CCC(=O)N2CCOCC2)CNC(=O)[C@@H]2[C@H]1CCN2Cc1cccs1 | 4.2%[44.1 µM]
CCN(C(=O)CCc1nc(-c2ccc(C)cc2)no1)c1cc(C)ccc1C | -15.4%
C=Cc1ccc(CSc2nc(-c3ccc(OC)cc3)nc3c2Cc2c(CO)cnc(C)c2O3)cc1 | 3.16µM*
CCOc1ccccc1CNC(=O)c1ccc2c(c1)sc1nc(-c3cccc(OC)c3)cn12 | 11.2µM*
CCOc1ccc(CN2CCC(N(C(=O)CC)C3CCOCC3)CC2)cc1 | i
O=C(NC1(C(F)(F)F)NC(=O)N(CCc2ccccc2)C1=O)c1ccc(Cl)cc1 (centres undefined) | i
CCOC(=O)N1CCc2c(sc3c2c(=O)n(-c2ccccc2)c(=O)n3CC(=O)Nc2ccc(OC)cc2OC)C1 | 4.47µM*
CCN1C(=O)C(CC(=O)NCc2ccccn2)Sc2ncccc21 (centres undefined) | 2.0%
CC1=C[C@@H](CNC(=O)CCCC(=O)O)[C@H](C(C)C)C[C@H]1Cc1nc2ccccc2[nH]1 | -19.2%[44.1 µM]
O=C(NCc1ccc2c(c1)OCO2)c1ccc2c(c1)N(Cc1c(F)cccc1Cl)C(=O)c1ccccc1S2 | 7.08µM*
O=C(NCc1cc(F)ccc1F)C1CN(S(=O)(=O)c2cccnc2)CC12CCCCC2 (centres undefined) | 2.82µM*
COc1ccc(NC(=O)CCC2CCCN(C(=O)c3ccccc3SC)C2)cc1Cl (centres undefined) | i
CCCc1cc(CNC(=O)c2ccc(NC3CCOC(C)(C)C3)nc2)on1 (centres undefined) | -15.3%
Cc1ccccc1Cn1c(CN2CCC(C(=O)NCc3ccc(Cl)cc3)CC2)cc2ccccc21 | 14.6%
O=C1CC(c2ccccc2)N(C(=O)CNC(=O)c2c[nH]c3ccccc23)CCCCCN1 (centres undefined) | i
CN(Cc1cccc(CCN)c1)Cc1cnn(-c2ccc(F)cc2)c1 | 10µM*
COc1ccccc1CCc1nc(C2CC(=O)N(c3ccc(F)c(Cl)c3)C2)no1 (centres undefined) | 57.9%
COC(=O)c1ccc(NC(=O)C(C)Sc2nc(=O)cc(N)n2CCc2ccccc2)cc1 (centres undefined) | 11.2µM*
CC(C)NC(=O)c1nc(-c2ccc(Cl)cc2Cl)c2cnccn12 | 3.55µM*
Cc1ccsc1CN1CCc2nnc([C@@H]3C[C@@H](O)CN3C)n2CC1 | 4.6%
CCc1cccc(NC(=O)c2ccc3c(c2)N(CC)C2CCCCCN2C3=O)c1 (centres undefined) | 5.62µM*
Cc1c(CNC(=O)c2ccc3nc(-c4ccc(F)cc4)cn3c2)cnn1C | -14.6%
CCOC(=O)c1ccc2c(c1)[C@@H]1C=CC[C@@H]1[C@H](c1cccc(OC)c1OC)N2 | 0.447µM*
Cc1ccc(NC(=O)Nc2nnc(N(C)Cc3ccccc3)s2)c(C)c1 | -23.3%
CC(=O)N1CCCC(Cc2ncc(C)n2C(C)C)C1 (centres undefined) | -25.4%
SMILES | Pf Dd2 growth
O=C(NCCCc1ccccc1)c1n[nH]c2c1CN(C(=O)c1ccccc1F)CC2 | i
Cc1c(Cl)cccc1-n1ncc(C(=O)NC2CCCCC2)c1C1CCN(C(=O)OC(C)(C)C)CC1 | i
N[C@@H]1CC[C@H](C(=O)NCc2csc(N3CCCC3)n2)C1 | 11.2µM*
COc1ccc(C(=O)N2CCOCC3(CN(Cc4cc(F)cc(F)c4)C3)C2)c(OC)n1 | i
CCOc1ccccc1NC(=O)c1c(NC(=O)c2ccccc2)sc2c1CCCC2 | i
O=C(Nc1ccccc1F)N1CCC(N2C(=O)C3(CCCCC3)C2c2ccncc2)CC1 (centres undefined) | 4.47µM*
CCc1ccc(NC(=O)N2CC=C(c3c[nH]c4ccccc34)CC2)cc1 | i
COc1ccccc1C(=O)N1CCC(Oc2ccc(C(N)=O)cn2)CC1 | -41.6%
Cc1ccc(C)c(NC(=O)C2CCCN(c3ncnc4onc(C)c34)C2)c1 (centres undefined) | -24.6%
Cc1cccc(-n2c(-c3ccco3)nc3c(cnn3-c3ccccc3C)c2=O)c1 | i
O=C1NC2(CCN(C(=O)Cc3ccccc3)C2)Oc2ccccc21 (centres undefined) | i
O=C(c1ccccc1)N1CCCCC1c1nc(-c2cccnn2)no1 (centres undefined) | -4.5%
COc1cccc(CC(=O)N2CC[C@@H](NC(=O)c3ccncc3)[C@H](O)C2)c1 | 2.6%
CN(C)c1ncnc2sc3c(c12)CCN(Cc1ccco1)C3 | 3.98µM*
O=C(NC1CCCC1)N1CCC2(CC1)CC(N(C(=O)c1ccccc1)C1CC1)CCO2 (centres undefined) | i
CCn1nc(C(=O)N2CCCC3(CN(C)C(=O)O3)C2)cc1C (centres undefined) | -1.3%
Cc1ncc2c(c1CNC(=O)c1cc(C(C)C)n3ncnc3n1)CCNC2 | -4.1%
O=C(NCC12CC3CC(CC(C3)C1)C2)c1cc2nc(-c3ccc(Cl)cc3)cc(C(F)(F)F)n2n1 | -10.1%
CN(Cc1cccc2[nH]ccc12)C1CCc2nn(CC3CC3)c(=O)n2CC1 (centres undefined) | -22.5%
CCS(=O)(=O)c1ccc2oc([C@H]3CCN(Cc4cccc(Cl)c4)C3)nc2c1 | -5.6%[44.1 µM]
CCOC(=O)c1cc(S(=O)(=O)NCc2ccc(F)cc2)[nH]n1 | i
O=C(CCS(=O)(=O)c1cc(Br)cc2c1N(C(=O)C1CC1)CC2)NCc1ccc(Cl)cc1 | 6.31µM*
O=C(Cc1ccccc1)NC[C@H]1Cn2c(-c3ccc4c(c3)OCO4)cnc2CO1 | i
CNC(=O)[C@@H]1CN(C(=O)c2ccncn2)C[C@H]1c1n[nH]c(C)n1 | i
COc1ccc(C)cc1-n1c(-c2ccc(Cl)cc2)cc2c1CC(C)(C)CC2=O | 1µM*
SMILES | Pf Dd2 growth
O=C(Cc1ccccc1)N1CCC2(CC1)CC(N(Cc1ccccc1)C1CC1)CCO2 (centres undefined) | i
COc1ccc(CN(C(=O)c2ccco2)c2ccc(CC(=O)NCCc3ccccc3)cc2)cc1 | 3.98µM*
CC(C)(C)OC(=O)N1CCC(c2c(C(=O)NC3CCCCC3)cnn2-c2cccc(Cl)c2)CC1 | 8.91µM*
COc1ccc(C2(C(=O)NCC3Cn4cccc4C(=O)N3C)CC2)cc1 (centres undefined) | 20.4%
NC(=O)[C@@H]1CN(C(=O)CC2=CCCCC2)C[C@H]1COc1ccccc1 | -13.0%
COc1cc(C2c3c(-c4ccccc4O)n[nH]c3C(=O)N2Cc2ccncc2)ccc1O (centres undefined) | -4.7%
Cc1ccc(-c2nc(C)c(CCNC(=O)c3ccccc3Br)s2)cc1 | -10.8%
CC(C)CC(=O)N1CCC(N2CC(OCC3CC3)C23CCOCC3)CC1 (centres undefined) | -19.9%
COc1ccc(C2Cn3cnc(C(=O)N4CCC(C(=O)Nc5ccc(Cl)cc5)CC4)c3CO2)cc1 (centres undefined) | i
CCn1cc(CN2CCC(N3C(=O)C4(CCCC4)C3c3ccccc3)CC2)cn1 (centres undefined) | 1.58µM*
COCC1CN(C(C)=O)CC12CCN(C(=O)c1ccc(C)cc1C)CC2 (centres undefined) | 15.7%
COc1ccc(C(=O)NCCC2CCN(C(=O)Nc3ccc(C)cc3)CC2)cc1OC | -19.8%
O=C(Cn1ncc2ccccc2c1=O)N1CCCC(Cc2nc3ccccc3[nH]2)C1 (centres undefined) | 5.1%
CCc1cccc(C)c1Nc1c(-c2ccc(F)cc2)nc2sccn12 | -26.7%
O=C(Nc1ccc(S(=O)(=O)N(Cc2ccccc2)c2ccccc2)cc1)c1ccc(F)cc1 | 69.1%
